Growth data for 14 molecules are collected here from PubChem BioAssay (NCI).

Molecules are shown by their SMILES. This is part of a sample that, as a whole, favours compounds with a hit. Of some 83,000 tested, about 20% had one in any assay.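 For each line, cells grew in 96-well plates with the test compound present at a single concentration for 48 hours.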 Values without a mark were called inactive. Activity calls are given as the source filed them. How the source made its calls: active means growth percent below 10; inactive means the rest.

Among the test systems are SK-MEL-2 melanoma; EKVX NSCLC; SN12C renal; UO-31 renal; TK-10 renal; ACHN renal; CAKI-1 renal; A498 renal; CCRF-CEM leukemia; MOLT-4 leukemia.
What all share (assay): NCI-60 one-dose screen, 48 h (100 = growth as untreated, 0 = no growth, -100 = all killed)
Conditions in all cases: 10 µM unless noted

With `COc1cccc2c1C(=O)c1c(O)c3c(c(O)c1C2=O)C[C@@](O)(C(=O)CO)C[C@@H]3OC1CC(OC(C)=O)C(OC(C)=O)C(C)O1` (stereo not given in full), the growth in the experiment with SK-MEL-2 melanoma is -0.534% (active); in the experiment with EKVX NSCLC it was 30.5%; in the experiment with SN12C renal, -6.25% (active); in the experiment on UO-31 renal, -38.2% (active); in the experiment with TK-10 renal it was -36.3% (active); in the experiment with ACHN renal it was -92.2% (active). For the same molecule, the growth with CAKI-1 renal was -40.5% (active); with A498 renal, -19.1% (active); in the experiment on CCRF-CEM leukemia, -48.6% (active); in the experiment with MOLT-4 leukemia, -53.2% (active).

`CC(C)N=C(N)/N=C(\N)Nc1ccc2ccc3ccccc3c2c1`: the growth in the experiment on SK-MEL-2 melanoma is -81.8% (active); in the experiment with EKVX NSCLC it was -91.2% (active); with SN12C renal, -84.6% (active); with UO-31 renal, -58.4% (active); with TK-10 renal it was -89.6% (active); in the experiment with ACHN renal it was -89.2% (active). For the same molecule, the growth in the experiment on CAKI-1 renal is -81.1% (active); in the experiment on A498 renal it was -73.7% (active); in the experiment with CCRF-CEM leukemia, 12.3%; in the experiment with MOLT-4 leukemia it was -3.58% (active).

As for `O=[N+]([O-])C=C(c1ccccc1)c1ccccc1`, the growth with SK-MEL-2 melanoma was 95.5%; in the experiment with EKVX NSCLC, 71%; in the experiment with SN12C renal, 81.1%; in the experiment on UO-31 renal it was 60.9%; with TK-10 renal, 84.8%; in the experiment with ACHN renal, 85.4%. In addition, the growth was 57.1% in the experiment with CAKI-1 renal, 124% with A498 renal, 68.6% with CCRF-CEM leukemia and 70.9% in the experiment with MOLT-4 leukemia.

Regarding `C/C(=N/NC(N)=S)c1ccc(C)cc1`, the growth in the experiment on SK-MEL-2 melanoma was 101%; in the experiment on EKVX NSCLC it was 53.9%; in the experiment on SN12C renal, 87.4%; in the experiment with UO-31 renal, 68.1%; in the experiment on TK-10 renal, 102%; in the experiment with ACHN renal, 96.6%. In addition, the growth with CAKI-1 renal was 99.8%; in the experiment with A498 renal, 94.7%; in the experiment on CCRF-CEM leukemia, 43.3%; in the experiment on MOLT-4 leukemia it was 63.9%.

For `N=C(N)Sc1cccc[n+]1[O-]`, the growth in the experiment on SK-MEL-2 melanoma was 59%; with EKVX NSCLC, 47.7%; in the experiment with SN12C renal, 101%; in the experiment with UO-31 renal it was 36.1%; in the experiment with TK-10 renal, 86.2%; in the experiment on ACHN renal, 48.6%. For the same molecule, the growth is 79.5% in the experiment on CAKI-1 renal, 81.7% in the experiment on A498 renal, -8.85% (active) in the experiment on CCRF-CEM leukemia and 12.7% in the experiment on MOLT-4 leukemia.

Take `CN(C)CCN(C)CC(C)(C)C(=O)/C=C/c1ccc(Cl)c(Cl)c1`: the growth in the experiment on SK-MEL-2 melanoma is -93.3% [100 µM] (active); with EKVX NSCLC, -82.4% [100 µM] (active); in the experiment with SN12C renal it was -96.2% [100 µM] (active); in the experiment on UO-31 renal, -100% [100 µM] (active); in the experiment on TK-10 renal, -97.7% [100 µM] (active); in the experiment on ACHN renal, -100% [100 µM] (active). Besides, the growth in the experiment with CAKI-1 renal is -100% [100 µM] (active); with A498 renal, -96% [100 µM] (active); with CCRF-CEM leukemia, -0.943% [100 µM] (active); in the experiment on MOLT-4 leukemia it was -23.3% [100 µM] (active).

On to `COc1cc(/C=C2\SC(=S)N(/C=C/c3nc4ccccc4[nH]c3=O)C2=O)cc(OC)c1OC`, for which the growth is 81.1% with SK-MEL-2 melanoma; 84.6% in the experiment with EKVX NSCLC; 98.2% in the experiment with SN12C renal; 2.14% (active) with UO-31 renal; 70.1% in the experiment on TK-10 renal; 82.4% in the experiment with ACHN renal. The growth with CAKI-1 renal was 87.2%; in the experiment on A498 renal, 60%; in the experiment on CCRF-CEM leukemia, 91.7%; in the experiment on MOLT-4 leukemia, 91.2%.

Turning to `CN1CCC(c2ccccc2)(c2ccccc2)C(=O)C1`, the growth is 122% with SK-MEL-2 melanoma; 47.3% in the experiment on EKVX NSCLC; 101% with SN12C renal; 68.9% with UO-31 renal; 76.4% in the experiment on TK-10 renal; 102% in the experiment with ACHN renal. In addition, the growth was 71.2% with CAKI-1 renal, 106% in the experiment on A498 renal, 29.1% in the experiment on CCRF-CEM leukemia and 92.7% in the experiment with MOLT-4 leukemia.

Consider `O=C1c2ccccc2C(=O)c2c(O)c(Cl)cc(O)c21`, for which the growth with SK-MEL-2 melanoma is 124%; in the experiment with EKVX NSCLC, 98.3%; in the experiment on SN12C renal, 96.5%; with UO-31 renal, 79.8%; with TK-10 renal, 89.4%; in the experiment with ACHN renal, 92.1%. Besides, the growth with CAKI-1 renal is 95.1%; with A498 renal, 91%; with CCRF-CEM leukemia, 64.3%; in the experiment on MOLT-4 leukemia, 75.9%.

`Cn1ccc(=Nc2ccc(NC(=O)c3ccc(N=c4ccn(C)c5ccc([N+](=O)[O-])cc45)cc3)cc2)cc1`: the growth was 91.1% with SK-MEL-2 melanoma; 77.5% in the experiment on EKVX NSCLC; 45.3% in the experiment with SN12C renal; 82.6% with UO-31 renal; 122% in the experiment on TK-10 renal; 99.2% in the experiment on ACHN renal. The growth in the experiment on CAKI-1 renal is 113%; with A498 renal, 97.6%; with CCRF-CEM leukemia, 89.2%; in the experiment with MOLT-4 leukemia, 126%.

Take `O=C1Nc2ccc(Br)cc2C1=O`: the growth in the experiment with SK-MEL-2 melanoma is 117%; in the experiment on EKVX NSCLC, 101%; in the experiment with SN12C renal, 97%; with UO-31 renal, 78.9%; with TK-10 renal, 131%; with ACHN renal, 101%. The growth in the experiment with CAKI-1 renal was 100%; in the experiment on A498 renal, 107%; with CCRF-CEM leukemia it was 93.5%; in the experiment with MOLT-4 leukemia it was 95.9%.

Consider `Cc1nnc(N/N=C/c2ccc([N+](=O)[O-])o2)[nH]c1=O`, for which the growth in the experiment with SK-MEL-2 melanoma was 7.95% (active); in the experiment with EKVX NSCLC, -17.2% (active); with SN12C renal, 13.8%; in the experiment on UO-31 renal, 5.83% (active); in the experiment on TK-10 renal, -10.2% (active); in the experiment on ACHN renal, -50.8% (active). Besides, the growth in the experiment on CAKI-1 renal was -23.3% (active); with A498 renal, -1.71% (active); with CCRF-CEM leukemia it was -21.9% (active); in the experiment with MOLT-4 leukemia, 5.88% (active).

Take `Cc1cccc2c(N)c3ccccc3nc12`: the growth was -28.5% (active) in the experiment with SK-MEL-2 melanoma; 1.94% (active) in the experiment on EKVX NSCLC; -9.63% (active) in the experiment on SN12C renal; -53.9% (active) with UO-31 renal; -5.29% (active) in the experiment with TK-10 renal; -18.6% (active) in the experiment on ACHN renal. Moreover, the growth with CAKI-1 renal was -21.9% (active); in the experiment on A498 renal, -46.5% (active); with CCRF-CEM leukemia, 6.63% (active); in the experiment with MOLT-4 leukemia, 2.71% (active).

For the molecule `CCCCCC/C=C1\CCC(CN2CCCC2)C1=O` (stereo not given), the growth is 114% with SK-MEL-2 melanoma; 113% in the experiment on EKVX NSCLC; 103% in the experiment with SN12C renal; 90.4% in the experiment on UO-31 renal; 124% in the experiment with TK-10 renal; 114% in the experiment on ACHN renal. Moreover, the growth with CAKI-1 renal is 102%; in the experiment with A498 renal, 94.1%; in the experiment on CCRF-CEM leukemia, 33.1%; in the experiment with MOLT-4 leukemia, 60.2%.
